Bioassay records (PubChem)
Shown are actives, neighbours in structure and some others; about 0.39% of the full set was active somewhere.
EPAC2 ag: qHTS for Agonist of cAMP-regulated guanine nucleotide exchange factor 4 (EPAC2): primary screen; EPAC2 activation, biochemical qHTS; response scale: 100% = 6.5 mM cAMP response; AID 720711, 2013; Potency, µM (top dose mostly 154 µM), for inactives: at the highest dose activation, usual class: activators; actives 0.079% (n = 360,000); note: nearly all actives have a fitted effect of over 50% in size
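Each well held 100 nM EPAC2, 250 nM RAP1B-BODIPY-GDP and 50 uM GDP. Fluorescence, read at 5-min intervals to 30 min, was referenced to a 6.5 mM cAMP positive control.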
EPAC1 antag: qHTS for Antagonist of cAMP-regulated guanine nucleotide exchange factor 3 (EPAC1): primary screen; Rap guanine nucleotide exchange factor 3 (Homo sapiens), O95398; EPAC1 GEF assay, Rap1b-BODIPY-GDP exchange fluorescence; Potency, µM (highest dose often 115 µM), inactives show top-dose activity change, negative = inhibition, actives largely listed as inhibitors; actives 0.14% (n = 360,000); AID 720709, 2013;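 note: plate controls were vehicle for no effect and positive control for full effect; nearly all actives have a fitted effect of over 50% in size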
EPAC2 antag: qHTS for Antagonist of cAMP-regulated guanine nucleotide exchange factor 2 (EPAC2): primary screen; Rap guanine nucleotide exchange factor 4 (Homo sapiens), Q8WZA2; EPAC2 GEF exchange of Rap1B-BODIPY-GDP, fluorescence; actives 0.18% (n = 360,000); Potency, µM (doses to about 114 µM), for inactives: top-dose activity, negative = inhibition, actives largely listed as inhibitors; note: % is set by controls: 0 for no effect and ±100 for the full control effect; nearly all actives have a fitted effect of over 45% in size
EPAC1 ag: qHTS for Agonist of cAMP-regulated guanine nucleotide exchange factor 3 (EPAC1): primary screen; EPAC1 agonist qHTS, biochemical assay; response scale: 100% = response to 6.5 mM cAMP; Potency, µM (highest dose often 154 µM), inactives show at the top dose activation, actives largely listed as activators; actives 0.073% (n = 360,000); Rap guanine nucleotide exchange factor 3 (Homo sapiens), O95398; AID 720707, 2013; note: nearly all actives have a fitted effect of over 60% in size
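Nucleotide exchange assay: 100 nM EPAC1 with 250 nM Rap1B loaded with BODIPY-GDP and 50 uM GDP, room temperature. Fluorescence (480/540 nm) read every 5 min for 30 min; signal change normalized to 6.5 mM cAMP as full agonist.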
Active calls of the source: *; i = inactive; ? = inconclusive. Calls come from the whole dose curve; as a rule, active = well fitted curve in the direction sought with a large enough effect; inconclusive = small, poorly fitted or top-dose-only effect, or another doubt; inactive = no such curve, though single readings can be large; an effect the other way counts as inactive or inconclusive. Potency is the fitted concentration of half-maximal effect.

SMILES | EPAC2 ag | EPAC1 antag | EPAC2 antag | EPAC1 ag
CC(C)CNc1ncnc2c1ncn2[C@H]1CN(CCc2ccccc2)C[C@@H](CO)O1 | -2% | -2% | 3% | 0%
CC(C)(C)n1nnnc1C(CCc1ccccc1)N1CCN(C/C=C/c2ccccc2)CC1 (centres undefined) | 11% | -2% | -29% | 4%
CN1/C(=C/C=N/n2cnnc2)C(C)(C)c2ccccc21 | 2% | -1% | -6% | 3%
CCCc1nc2ccc(C)cn2c1Cc1ccc(OC)cc1C | 8% | -11% | 3% | 10%
CCc1nc2ccc(C(=O)N(C)C(C)C)cn2c1N(CC)Cc1cccc(Br)c1 | 9% | -20% | ? | 2%
CCOC(=O)[C@]12CCC=C1N(Cc1ccc(Cl)cc1Cl)C(=O)[C@H](CC(=O)N1CCSCC1)C2 | 22% | -20% | -4% | 6%
N#Cc1c(C(F)(F)F)cc(-c2ccc(Cl)cc2)[nH]c1=O | -2% | 40µM* | -9% | -15%
COC(=O)C(C(=O)OC)c1ccccc1NS(=O)(=O)c1c(C)cc(C)cc1C | 6% | 4% | -15% | -14%
COc1ccc(-c2csc(C3=C(O)CN(Cc4ccc(Cl)cc4)C3=N)n2)cc1OC | 6% | -2% | 3% | 4%
CCOC(=O)c1c(C)nc2sc(C(N)=O)c(N)c2c1-c1ccccc1 | 7.9µM* | -3% | -3% | -7%
C=CCOc1ccc(C=NNc2ccc(S(=O)(=O)Nc3ccccc3C(=O)O)cc2[N+](=O)[O-])cc1OC | 1% | 50µM* | ? | -6%
CN1/C(=C\C(=O)Nc2ccc(Cl)cc2)C(C)(C)c2ccccc21 | 6% | 3% | -2% | 5%
Cc1ccc(-c2nn(-c3ccccc3)cc2C=C2SC(=S)N(CCS(=O)(=O)O)C2=O)cc1 | 1% | 7.9µM* | 45µM* | -12%
COCOCCn1cc(CN2CCS(=O)(=O)N(Cc3ccc(-c4ccc(Cl)c(Cl)c4)cc3)C(C(C)C)C2=O)nn1 (centres undefined) | -1% | -8% | -2% | -3%
N#Cc1cc(C(=O)c2ccccc2O)cn(-c2nccs2)c1=O | 100µM* | 62% | 77% | 89µM*
COC(=O)c1ccc2nc(-c3ccc(OC)c(OC)c3)c(Cc3cccc(F)c3)n2c1 | 11% | -21% | ? | 4%
COc1ccc(OC)c(/C=c2\sc3nc(-c4cccs4)nn3c2=O)c1 | 100µM* | -4% | 205% | 112µM*
CC(C)CC(=NNC(=O)c1ccncc1)c1cc(Cl)ccc1O | ? | -1% | 2% | 100µM*
C=CCSc1nc(-c2ccc(OC)cc2)c(C#N)c(=O)n1CC=C | -3% | -7% | 40µM* | -4%
C=C(C)Cn1c(C)cc(C)c(S(=O)(=O)c2ccc(C)cc2)c1=O | 10% | -15% | 35µM* | -9%
Cc1cc2nc3c(=O)n(CCc4ccccc4)c(=O)[nH]c3nc2cc1N | 100µM* | 20% | 75% | ?
CCOc1cccc(CNc2ccc(O)cc2)c1OCc1ccc(Cl)cc1 | -1% | 25µM* | 35µM* | 15%
O=C(O)c1cccc(C(=O)c2cccc3ccccc23)c1 | 3% | -1% | 4% | 9%
O=C(O)C1Nc2c(Cl)cc(Cl)cc2C2C=CCC12 (centres undefined) | 1% | 18µM* | -2% | 5%
COc1ccc(CSC(=S)NNc2ccccc2)cc1 | 13% | 6% | -22% | -12%
CCc1nc2ccc(C(=O)NCc3ccccc3OC)cn2c1N(CC)Cc1cccc(Br)c1 | 7% | -21% | -16% | 3%
O=S(=O)(O)c1cc(O)c(N=Nc2ccc(O)cc2O)c2ccccc12 | 12% | 79µM* | 45µM* | -8%
CCOC(=O)Nc1cc2c(c(N)n1)N=C(c1ccccc1)CN2 | 2% | 89µM* | 12% | 10%
COC(=O)[C@H]1C[C@H](OC(=O)NCc2ccccc2F)[C@@]2(O)CN(S(=O)(=O)c3ccc(C)cc3)CC2[C@H]1C(=O)OC (some centres undefined) | -5% | -13% | -1% | -8%
